Compound activity (PubChem BioAssay)
CASP6 VEID inh = caspase-6 (human) enzyme inhibition; P55212; purified caspase-6, Z-VEID-R110 cleavage fluorescence; inhibition, % at 12.5 µM; actives 0.53% (n = 350,000); AID 686996;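 active = mean inhibition across replicates at least about 35%, with every replicate also reaching that limit, limit read from the data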
SIRT5 block = sirtuin-5 (human) deacylase inhibition. Q9NXA8. Purified SirT5, succinyl-peptide AMC, trypsin-coupled fluorescence. inhibition, % at 15 µM. actives 1.1% (n = 330,000); in the data active = inhibition above about 15%
Target sequence (Q9NXA8 whole entry, looked up): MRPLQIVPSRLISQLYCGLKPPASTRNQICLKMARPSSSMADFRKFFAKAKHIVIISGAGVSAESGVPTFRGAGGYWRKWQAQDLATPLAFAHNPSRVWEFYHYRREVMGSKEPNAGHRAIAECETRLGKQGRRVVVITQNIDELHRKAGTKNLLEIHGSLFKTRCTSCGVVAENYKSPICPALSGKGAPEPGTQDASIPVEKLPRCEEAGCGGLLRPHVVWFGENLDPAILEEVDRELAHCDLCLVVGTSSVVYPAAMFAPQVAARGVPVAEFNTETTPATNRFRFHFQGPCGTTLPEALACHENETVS
FGF22 binding = binders of recombinant human FGF22 by thermal shift | activity (Tm shift, normalised), % at 9.99 µM | actives 1.5% (n = 340,000) | SYPRO orange fluorescence; percent of sucrose octasulfate shift, DMSO zero;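 active = mean Tm shift, scaled 0 neutral to 100 positive control, at about 1.3% or above, every replicate too, limit read from the data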
Target sequence (Q9HCT0 whole entry, looked up): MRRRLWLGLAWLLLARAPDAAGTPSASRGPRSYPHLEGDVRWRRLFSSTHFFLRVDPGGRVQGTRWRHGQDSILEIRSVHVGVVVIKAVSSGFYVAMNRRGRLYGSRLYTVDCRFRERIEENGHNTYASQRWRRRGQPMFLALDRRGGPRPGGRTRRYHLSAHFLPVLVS
ERAP1 HTS inh = ERAP1 (human) enzyme inhibition; Q9NZ08; recombinant ERAP1, Leu-AMC fluorescence, 60 min; inhibition, % at 10.7 µM; actives 0.15% (n = 340,000); AID 652197;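 active = mean replicate inhibition of at least 30%, or all replicates individually reaching that 30% level; inactive = mean below 30% and not every replicate reaching it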
Hits are given with their value; . = inactive; / = not tested or not shown; ! = not confirmed by another sample. Sampled rows, rich in hits. Any-hit rate of the full collection: about 3.1%.

SMILES | CASP6 VEID inh | SIRT5 block | FGF22 binding | ERAP1 HTS inh
CCN(CC)CCN(CC)Cc1ccccc1Br | 56 | . | . | .
O=C(CSc1nnnn1C1CCCCC1)Nc1ccc(F)cc1 | . | . | 43 | .
CCc1cc(CN2CCOCC2)c(NC(=O)c2ccccc2)s1 | . | . | 43.2 | .
CO[C@@H]1CC[C@@H]2CCN(C)C(=O)[C@H](C)CN(C)C(=O)c3cccc(C#N)c3OC[C@H]1O2 | . | . | . | .
C[C@@H]1CN([C@H](C)CO)C(=O)c2cc(-c3cncnc3)cnc2O[C@@H]1CN(C)C(=O)Nc1ccc2c(c1)OCO2 | . | . | . | .
Cn1nnnc1SCC(=O)Nc1ncc(C(F)(F)F)cc1Cl | . | / | 43 | .
C[C@@H](NC(=O)C[C@H]1CC[C@@H]2[C@H](COC[C@@H](O)CN2C)O1)c1ccccc1 | . | . | . | .
C[C@H]1CN([C@@H](C)CO)S(=O)(=O)c2ccc(/C=C/c3ccccc3)cc2O[C@H]1CN(C)C(=O)NC1CCCCC1 | . | 26.4! | . | .
COc1ccc(S(=O)(=O)N2CCCCCC2)cc1C(=O)N(C)CC(=O)Nc1ccc(F)cc1 | . | 20.5 | . | .
O=C(N[C@H]1CC[C@H](CCNC(=O)C2CCCCC2)O[C@H]1CO)c1ccccn1 | . | . | . | .
COc1ccc(C(=O)NNC(=O)c2ccccn2)cc1 | . | . | 44 | .
C[C@@H]1CCCCO[C@H](CN(C)C(=O)Nc2cccc3ccccc23)[C@H](C)CN([C@H](C)CO)C(=O)c2cc(NS(=O)(=O)c3ccc(F)cc3)ccc2O1 | . | . | / | .
O=C(O)CSc1nnnn1C1CCCCC1 | . | . | 43 | .
O=C(O)c1cc(N2C(=O)C3CCCCC3C2=O)ccc1NCc1cccnc1 (stereo not given) | . | 21 | . | .
CC(C)NC(=O)Nc1ccc2c(c1)C(=O)N([C@H](C)CO)C[C@H](C)[C@H](CN(C)S(=O)(=O)c1ccc(Cl)cc1)OCCCC[C@H](C)O2 | . | . | . | .
COC(=O)c1nc2n(n1)C(c1ccc(OC)c(OC)c1OC)C1=C(CCCC1=O)N2 (stereo not given) | . | . | / | .
C[C@@H]1CN([C@@H](C)CO)S(=O)(=O)c2ccc(C#CC3(O)CCCC3)cc2O[C@@H]1CN(C)C(=O)Nc1ccccc1 | . | . | . | .
COc1ccc(/C=N/NC(=O)c2cccc(NC(C)=O)c2)c(OC)c1 | . | . | 42.9 | .
C[C@@H]1CCCCO[C@H](CN(C)C(=O)Nc2cccc3ccccc23)[C@H](C)CN([C@@H](C)CO)C(=O)c2cc(N(C)C)ccc2O1 | . | . | . | .
O=C(Cc1cccnc1)N[C@H]1CC[C@H](CCn2cc(-c3ccccc3F)nn2)O[C@@H]1CO | . | . | . | .
O=C(O)c1ccc(N2C(=O)c3cccc4c(C(=O)O)ccc(c34)C2=O)cc1 | 53 | . | . | .
CCN1CCN(c2cc(C)c3cc(NC(=S)NCCN(C)C)ccc3n2)CC1 | . | 21 | . | .
COc1cccc(NC(=O)N(C)C[C@H]2Oc3cc(-c4ccccc4OC)ccc3S(=O)(=O)N([C@H](C)CO)C[C@H]2C)c1 | . | . | . | .
COc1cc(OC)c(S(=O)(=O)NC(C)C)cc1S(=O)(=O)NC(C)C | . | . | 43 | .
O=C(NC1CCCC1)N1CCCCN2[C@H](C1)[C@@H](c1ccc(/C=C/c3ccccc3)cc1)[C@@H]2CO | . | 16 | . | .
SMILES | CASP6 VEID inh | SIRT5 block | FGF22 binding | ERAP1 HTS inh
COc1ccccc1-c1ccc([C@@H]2[C@@H]3CN(S(=O)(=O)c4ccc(-c5ccccc5)cc4)C[C@H]2N3)cc1 | . | 21 | / | .
O=C(NCCN1CCN(c2ccccc2)CC1)c1ccc2c(c1)[nH]c(=S)n1c3ccccc3nc21 | . | . | 43.3 | .
COc1ccccc1NS(=O)(=O)c1cccc(NC(=O)Nc2ccccc2)c1 | . | . | . | .
Cc1cccc(C)c1NC(=O)Cn1c(=O)c(N2CCCCC2)c(N)n(C)c1=O | . | . | . | .
CCOC(=O)c1nnc(-c2ccccc2)nc1N1CC(C)OC(C)C1 (stereo not given) | . | . | . | .
O=C1N=C(N2C=CC(=C3C=CNC=C3)C=C2)/C(=C/N=NC(=O)c2ccccc2O)S1 | 35.9 | . | . | .
Cc1cc(=O)[nH]c(=O)n1Cc1ccccc1 | . | . | 42.9 | .
CCN(CC(=O)Nc1ccccc1OC)CC(=O)Nc1ccccc1-c1ccccc1 | . | / | . | .
Nc1nc(-c2ccc(Cl)cc2)nnc1-c1ccc(Br)cc1 | . | . | 44 | .
C[C@@H]1CCCCO[C@H](CN(C)CC2CCCCC2)[C@H](C)CN([C@@H](C)CO)C(=O)c2cc(NC(=O)Cc3ccccc3)ccc2O1 | . | . | . | .
N#Cc1cccc(-c2ccc([C@H]3[C@@H](CO)N4CCCCN(S(=O)(=O)c5ccccc5)C[C@H]34)cc2)c1 | . | 18 | . | .
CCCN1C[C@H](C)[C@H](OC)CN(C)C(=O)c2ccc(NC(=O)C3CCOCC3)cc2OC[C@H]1C | . | . | / | .
COc1ccc(NC(=O)CN(C)C(=O)c2cc(S(=O)(=O)N3CCCCCC3)ccc2OC)cc1 | . | . | . | .
O=C(Nc1sc2c(c1C(=O)O)CCC2)C(=O)N1CCOCC1 | 37.4 | . | . | .
CCOCCOC(=O)C(C)Oc1ccc(Oc2nc(Cl)ccc2Cl)cc1 (stereo not given) | . | . | 43 | .
COc1ccc2c3c([nH]c2c1)[C@H](CO)N(C(=O)C1CCCC1)CC31CN(C(=O)c2ccncc2)C1 | . | . | . | .
Cc1cccc(NC(=O)NC(C)C(c2cccs2)N2CCOCC2)c1 (stereo not given) | . | . | . | .
CC(=O)OCC(C)n1[nH]c2ccccc2c1=O (stereo not given) | . | 40 | . | .
COc1ccc(S(=O)(=O)Nc2ccc3c(c2)C(=O)N([C@H](C)CO)C[C@H](C)[C@H](CN(C)Cc2ccc(Oc4ccccc4)cc2)O3)cc1 | . | 31 | . | .
C[C@@H]1CN([C@@H](C)CO)C(=O)c2cc(-c3cncnc3)cnc2O[C@@H]1CN(C)C(=O)Cc1cccnc1 | . | . | . | .
COc1ccc(-c2cnc3nc(/N=C/N(C)C)nn3c2/N=C/N(C)C)cc1 | . | . | 43 | .
Fc1cccc(NC(=S)NCCN2CCOCC2)c1 | . | . | . | .
CCC1(C)Cc2c(C#N)c(N)sc(=S)c2CO1 (stereo not given) | . | . | / | .
COc1ccc(S(=O)(=O)N(C)C[C@H]2Oc3ncc(/C=C/c4ccccc4)cc3C(=O)N([C@H](C)CO)C[C@@H]2C)cc1 | . | 19.8 | . | .
O=C(O)C1CCCN1C(=O)C12CC3CC(CC(C3)C1)C2 (stereo not given) | . | . | . | .
SMILES | CASP6 VEID inh | SIRT5 block | FGF22 binding | ERAP1 HTS inh
COC(=O)CNC(=O)C1Cc2ccccc2CN1S(=O)(=O)c1cccs1 (stereo not given) | . | . | . | .
COc1ccc(OC)c(NC(=O)COC(=O)c2ccc(S(=O)(=O)N3CCCCC3)cc2)c1 | . | / | 44.7 | .
C[C@@H]1CN([C@@H](C)CO)C(=O)c2cc(NC(=O)c3ccncc3)ccc2O[C@@H]1CN(C)C(=O)Nc1ccc(F)cc1 | . | . | . | .
O=C(Nc1ccc(C(F)(F)F)cc1)N1C[C@@H]2N[C@H](C1)C2c1ccc(-c2ccccc2)cc1 (stereo not given in full) | . | 21! | / | .
COc1ccc(S(=O)(=O)Nc2ccc3c(c2)C(=O)N([C@@H](C)CO)C[C@H](C)[C@@H](CN(C)Cc2ccc(Oc4ccccc4)cc2)O3)cc1 | . | 25 | . | .
COc1ccc(Cl)cc1NC(=O)c1ccc2c(SCC(=O)O)c3c(nc2c1)CCCC3 | 37 | . | . | .
CCC(=O)c1c[nH]c(C(=O)N2CCN(c3ccccc3)CC2)c1 | . | . | 42.9 | .
C[C@@H]1CN([C@H](C)CO)C(=O)c2c(c3ccccc3n2C)-c2ccccc2CO[C@@H]1CN(C)C(=O)C1CC1 | . | . | . | .
COC(=O)c1cc(NC(=O)/C=C/c2ccccc2)ccc1O | . | . | 43.1 | .
O=C(Nc1sc2c(c1C(=O)O)CCCC2)C(=O)N1CCOCC1 | . | . | . | .
